Values joined by “and” are separate entries in the source; they are usually repeats but may differ in a detail not shown here. Equal values may be shown once. Screen size: about 5,500 compounds; about 2,000 (36%) were called active. Inconclusive results (about 18%) are left out. No stated cut-off is given here; in the data, active means normalized growth mostly below about 0.91 (no sharp cut-off); inconclusive means no clear call, values can overlap the other calls; inactive means mostly above about 0.92. The list shows a part of the results.
Assay: chemical genetic growth profiling, strain panel (AID 1159580);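 further: tested at 20 µM; growth read once vehicle control cultures reached saturation at 30 °C; 1 = growth at the plate median or of vehicle wells; lower values mean less growth of the strain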
Settings: S. cerevisiae deletion strains, growth OD

Measured: normalized growth

CCCc1nc2c(C)cc(-c3nc4ccccc4n3C)cc2n1Cc1ccc(-c2ccccc2C(=O)O)cc1
inactive: locus YAL013W, strain DEP1, hits give low values 1.01 | locus YAL021C, strain ccr4, hits give low values 1.02 | locus YAL026C, strain drs2, hits give low values 1 | locus YAL030W, strain snc1, hits give low values 1.01 | locus YBL061C, strain skt5, hits give low values 1.01 | locus YBR009C, strain hhf1, hits give low values 1.01 | locus YBR021W, strain FUR4, hits give low values 0.992 | locus YBR023C, strain chs3, hits give low values 1.01 | locus YBR171W, strain sec66, hits give low values 1.02 | locus YBR229C, strain ROT2, hits give low values 1 | locus YBR231C, strain swc5, hits give low values 1.02 | locus YBR279W, strain paf1, hits give low values 1.01 | locus YCL011C, strain gbp2, hits give low values 1.01 | locus YCL016C, strain dcc1, hits give low values 1 | locus YCL029C, strain bik1, hits give low values 1.01 | locus YCL069W, strain vba3, hits give low values 1.02 | locus YCR088W, strain abp1, hits give low values 1.02 | locus YDL005C, strain med2, hits give low values 1.02 | locus YDL035C, strain GPR1, hits give low values 0.98 | locus YDL040C, strain nat1, hits give low values 1.01 | locus YDL074C, strain BRE1, hits give low values 0.997 | locus YDL101C, strain DUN1, hits give low values 0.999 | locus YDL134C, strain PPH21, hits give low values 1 | locus YDL185W, strain tfp1, hits give low values 1.01 | locus YDL192W, strain arf1, hits give low values 1.02 | locus YDR001C, strain nth1, hits give low values 1.02 | locus YDR069C, strain doa4, hits give low values 1.03 | locus YDR101C, strain arx1, hits give low values 0.989 | locus YDR137W, strain rgp1, hits give low values 0.975 | locus YDR150W, strain NUM1, hits give low values 1.01 | locus YDR159W, strain sac3, hits give low values 0.978 | locus YDR162C, strain NBP2, hits give low values 1.01 | locus YDR195W, strain ref2 1.06 | locus YDR297W, strain sur2, hits give low values 1.01 | locus YDR318W, strain mcm21, hits give low values 1 | locus YDR334W, strain swr1, hits give low values 1.02 | locus YDR335W, strain msn5, hits give low values 1.03 | locus YDR388W, hits give low values 1.02 | locus YDR392W, strain spt3, hits give low values 0.829 | locus YDR502C, strain sam2, hits give low values 1 | locus YEL003W, strain gim4, hits give low values 1.02 | locus YEL037C, strain rad23, hits give low values 1.02 | locus YEL061C, strain CIN8 (second series), hits give low values 1.02 | locus YEL061C, strain CIN8, hits give low values 1.01 | locus YER015W, strain faa2, hits give low values 1.01 | locus YER016W, strain bim1, hits give low values 1.01 | locus YER110C, hits give low values 1.02 | locus YER111C, strain swi4, hits give low values 1.01 | locus YER155C, strain BEM2 (second series), hits give low values 0.926 | locus YER155C, strain BEM2, hits give low values 1 | locus YER167W, strain BCK2, hits give low values 0.998 | locus YFR010W, strain ubp6, hits give low values 1.03 | locus YGL078C, strain dbp3, hits give low values 1.01 | locus YGL086W, strain mad1, hits give low values 0.988 | locus YGL167C, strain pmr1, hits give low values 1.02 | locus YGL173C, strain kem1, hits give low values 1.01 | locus YGL227W, strain vid30, hits give low values 1.01 | locus YGL240W, strain doc1, hits give low values 1.01 | locus YGL248W, strain PDE1, hits give low values 0.994 | locus YGL253W, strain hxk2, hits give low values 1.03 | locus YGR078C, strain PAC10, hits give low values 0.997 | locus YGR135W, strain pre9, hits give low values 1.04 | locus YGR229C, strain SMI1, hits give low values 1.01 | locus YGR252W, strain gcn5, hits give low values 0.994 | locus YHR013C, strain ard1, hits give low values 1.04 | locus YHR027C, strain rpn1, hits give low values 1.01 | locus YHR030C, strain SLT2, hits give low values 1 and 0.973 | locus YHR079C, strain IRE1 (second series), hits give low values 0.997 | locus YHR079C, strain IRE1, hits give low values 0.967 | locus YHR094C, strain hxt1, hits give low values 1.01 | locus YHR129C, strain ARP1, hits give low values 0.996 | locus YHR142W, strain chs7, hits give low values 1.03 | locus YHR200W, strain rpn10, hits give low values 1 | locus YIL066C, strain RNR3, hits give low values 0.997 | locus YIL073C, strain SPO22, hits give low values 1.08 | locus YIL125W, strain kgd1, hits give low values 1 | locus YIR030C, strain dcg1, hits give low values 1.01 | locus YJL092W, strain hpr5, hits give low values 1.01 | locus YJL095W, strain BCK1 (second series), hits give low values 1 | locus YJL095W, strain BCK1, hits give low values 0.989 and 0.986 | locus YJL115W, strain asf1, hits give low values 1.01 | locus YJL129C, strain trk1, hits give low values 0.956 | locus YJL134W, strain LCB3, hits give low values 1 | locus YJL154C, strain vps35, hits give low values 1.01 | locus YJL164C, strain tpk1, hits give low values 1 | locus YJL166W, strain qcr8, hits give low values 1.01 | locus YJL168C, strain set2, hits give low values 1 | locus YJL187C, strain SWE1 (second series), hits give low values 0.995 | locus YJL187C, strain SWE1, hits give low values 1.01

From PubChem BioAssay AID1159580 (chemical genetic matrix, 2015)
